Source: the supplement of paper PMC8975748
± gives the standard deviation of the averaged measurements.

What was measured:
[1] = system: Saccharomyces cerevisiae BY4741 SeMeCo community; assay: mean cell size (pixel area) (pixels); higher = larger cells; details: 10 µM; 24 h; SM minimal medium
Outline: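 Yeast cells were fixed with paraformaldehyde, imaged by automated confocal microscopy and analysed in Harmony to obtain mean cell pixel area per well. They came from a four-plasmid fluorescent Saccharomyces cerevisiae BY4741 community, each plasmid complementing one auxotrophy and carrying a fluorescent marker. Before imaging, 70 µl of culture at OD600 = 0.3 was incubated for 24 h in SM medium in 384-well plates predosed acoustically with drug (final 10 µM). Values are means of 3 replicates. Same SeMeCo high-content imaging drug screen: Selleck FDA-approved drugs at 10 µM, 24 h in SM medium, 384-well plates, 3 replicates.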

[2] = system: Saccharomyces cerevisiae BY4741 SeMeCo community; assay: z-score of prototroph abundance vs DMSO median; higher = larger share of this subpopulation than in DMSO controls; details: 10 µM; 24 h; SM minimal medium; subpopulation (auxotrophy): Prototroph
Outline: (§1)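 Four plasmids, each restoring a single auxotrophy and encoding a distinct fluorescent protein, were carried by a Saccharomyces cerevisiae BY4741 community. After overnight growth to OD600 1.0 and dilution to 0.3, 70 µl per well was grown for 24 h in minimal SM medium on 384-well plates acoustically predosed with library drugs at 10 µM final. Following paraformaldehyde fixation, automated confocal microscopy was used, with single-auxotroph fluorescent strains defining thresholds and autofluorescence correction. Subpopulation abundance was then scored as a z-score against the vehicle-well median.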

[3] = system: Saccharomyces cerevisiae BY4741 SeMeCo community; assay: z-score of subpopulation abundance vs DMSO median, subpopulation auxotrophic for M; higher = larger share of this subpopulation than in DMSO controls; details: 10 µM; 24 h; SM minimal medium; subpopulation (auxotrophy): M
Outline: as §1

[4] = system: Saccharomyces cerevisiae BY4741 SeMeCo community; assay: z-score of subpopulation abundance vs DMSO median, subpopulation auxotrophic for L; higher = larger share of this subpopulation than in DMSO controls; details: 10 µM; 24 h; SM minimal medium; subpopulation (auxotrophy): L
Outline: as §1

[5] = system: Saccharomyces cerevisiae BY4741 SeMeCo community; assay: z-score of subpopulation abundance vs DMSO median, subpopulation auxotrophic for U; higher = larger share of this subpopulation than in DMSO controls; details: 10 µM; 24 h; SM minimal medium; subpopulation (auxotrophy): U
Outline: as §1

[6] = system: Saccharomyces cerevisiae BY4741 SeMeCo community; assay: z-score of subpopulation abundance vs DMSO median, subpopulation auxotrophic for H; higher = larger share of this subpopulation than in DMSO controls; details: 10 µM; 24 h; SM minimal medium; subpopulation (auxotrophy): H
Outline: as §1

[7] = system: Saccharomyces cerevisiae BY4741 SeMeCo community; assay: z-score of subpopulation abundance vs DMSO median, subpopulation auxotrophic for LU; higher = larger share of this subpopulation than in DMSO controls; details: 10 µM; 24 h; SM minimal medium; subpopulation (auxotrophy): LU
Outline: as §1

[8] = system: Saccharomyces cerevisiae BY4741 SeMeCo community; assay: z-score of subpopulation abundance vs DMSO median, subpopulation auxotrophic for HU; higher = larger share of this subpopulation than in DMSO controls; details: 10 µM; 24 h; SM minimal medium; subpopulation (auxotrophy): HU
Outline: as §1

[9] = system: Saccharomyces cerevisiae BY4741 SeMeCo community; assay: z-score of subpopulation abundance vs DMSO median, subpopulation auxotrophic for UM; higher = larger share of this subpopulation than in DMSO controls; details: 10 µM; 24 h; SM minimal medium; subpopulation (auxotrophy): UM
Outline: as §1

[10] = system: Saccharomyces cerevisiae BY4741 SeMeCo community; assay: z-score of subpopulation abundance vs DMSO median, subpopulation auxotrophic for HL; higher = larger share of this subpopulation than in DMSO controls; details: 10 µM; 24 h; SM minimal medium; subpopulation (auxotrophy): HL
Outline: as §1

[11] = system: Saccharomyces cerevisiae BY4741 SeMeCo community; assay: z-score of subpopulation abundance vs DMSO median, subpopulation auxotrophic for HLU; higher = larger share of this subpopulation than in DMSO controls; details: 10 µM; 24 h; SM minimal medium; subpopulation (auxotrophy): HLU
Outline: as §1

[12] = system: Saccharomyces cerevisiae BY4741 SeMeCo community; assay: z-score of subpopulation abundance vs DMSO median, subpopulation auxotrophic for HLM; higher = larger share of this subpopulation than in DMSO controls; details: 10 µM; 24 h; SM minimal medium; subpopulation (auxotrophy): HLM
Outline: as §1

[13] = system: Saccharomyces cerevisiae BY4741 SeMeCo community; assay: z-score of subpopulation abundance vs DMSO median, subpopulation auxotrophic for HUM; higher = larger share of this subpopulation than in DMSO controls; details: 10 µM; 24 h; SM minimal medium; subpopulation (auxotrophy): HUM
Outline: as §1

[14] = system: Saccharomyces cerevisiae BY4741 SeMeCo community; assay: z-score of subpopulation abundance vs DMSO median, subpopulation auxotrophic for LUM; higher = larger share of this subpopulation than in DMSO controls; details: 10 µM; 24 h; SM minimal medium; subpopulation (auxotrophy): LUM
Outline: as §1

[15] = system: Saccharomyces cerevisiae BY4741 SeMeCo community; assay: z-score of subpopulation abundance vs DMSO median, subpopulation auxotrophic for HLUM; higher = larger share of this subpopulation than in DMSO controls; details: 10 µM; 24 h; SM minimal medium; subpopulation (auxotrophy): HLUM
Outline: as §1

[16] = system: Saccharomyces cerevisiae BY4741 SeMeCo community; assay: z-score of subpopulation abundance vs DMSO median, subpopulation auxotrophic for HM; higher = larger share of this subpopulation than in DMSO controls; details: 10 µM; 24 h; SM minimal medium; subpopulation (auxotrophy): HM
Outline: as §1

[17] = system: Saccharomyces cerevisiae BY4741 SeMeCo community; assay: z-score of subpopulation abundance vs DMSO median, subpopulation auxotrophic for LM; higher = larger share of this subpopulation than in DMSO controls; details: 10 µM; 24 h; SM minimal medium; subpopulation (auxotrophy): LM
Outline: as §1

Row | Structure (SMILES) | mean cell size [1] | z-score of prototroph abundance [2] | z-score of subpopulation abundance [3] | z-score of subpopulation abundance [4] | z-score of subpopulation abundance [5] | z-score of subpopulation abundance [6] | z-score of subpopulation abundance [7] | z-score of subpopulation abundance [8] | z-score of subpopulation abundance [9] | z-score of subpopulation abundance [10] | z-score of subpopulation abundance [11] | z-score of subpopulation abundance [12] | z-score of subpopulation abundance [13] | z-score of subpopulation abundance [14] | z-score of subpopulation abundance [15] | z-score of subpopulation abundance [16] | z-score of subpopulation abundance [17]
1 | O=C(O)c1cccnc1Nc1cccc(C(F)(F)F)c1 [Niflumic acid] | 12.9 ± 0.17 | -0.15 | 0.7 | -0.68 | 0.51 | -0.77 | 0.28 | -0.46 | -0.28 | -0.39 | -0.64 | 0.59 | -0.49 | 0.4 | -0.43 | – | –
2 | COc1ccc(CC2c3cc(OC)c(OC)cc3CC[N+]2(C)CCC(=O)OCCCCCOC(=O)CC[N+]2(C)CCc3cc(OC)c(OC)cc3C2Cc2ccc(OC)c(OC)c2)cc1OC (configuration not stated) [Atracurium Besylate] | 12.4 ± 0.24 | -0.17 | -0.87 | 1.52 | -0.48 | 0.57 | 0.39 | 0.23 | -0.21 | 1.4 | 0.55 | 0.51 | 0.71 | 0.45 | – | 0.41 | –
3 | C[N+]1(C)[C@@H]2CC[C@H]1C[C@@H](OC(=O)C(O)c1ccccc1)C2 (some centres not stated) [Homatropine Methylbromide] | 12.4 ± 0.32 | 0.29 | -0.38 | -0.63 | 0.46 | -1.04 | 0.06 | 0.05 | 0.8 | -0.55 | 0 | -0.66 | 0.4 | -0.14 | -0.38 | – | –
4 | CC(c1cc2ccccc2s1)N(O)C(N)=O (configuration not stated) [Zileuton] | 12.6 ± 0.19 | 0.05 | 0.27 | 0.85 | 0.31 | -0.65 | 0.65 | -0.39 | 0.34 | -0.17 | 0.44 | 0.43 | -0.33 | 0.12 | – | -0.32 | –
5 | CCCOc1ccc2c(c1)CC[C@@H]1[C@@H]2CC[C@]2(C)[C@@H](OC)CC[C@@H]12 [Promestriene] | – | -1.13 | 1.08 | 0.77 | 0.31 | – | 0.62 | 0.21 | 1.71 | 0.84 | 0.6 | 0.48 | 1.7 | 1.34 | 0.24 | 0.25 | –
6 | CCN(CC)CCOC(=O)c1ccc(N)cc1 [Procaine] | – | 0.34 | -1.12 | -0.42 | 1.32 | -0.4 | 0.48 | 0.81 | 0.14 | -0.79 | -1.15 | -1.03 | 0.39 | 0.13 | -0.71 | – | -0.46
7 | COCCCOc1ccnc(C[S+]([O-])c2nc3ccccc3[nH]2)c1C (configuration not stated) [Rabeprazole] | 12.5 ± 0.21 | – | -1.07 | 1.62 | 0.43 | – | 1.56 | 0.85 | -0.92 | 1.62 | 1.71 | 0.32 | – | – | 0 | 0.01 | -0.33
8 | CN[C@H]1C(=O)N[C@@H]2Cc3ccc(cc3)Oc3cc4cc(c3O[C@@H]3O[C@H](C(=O)O)[C@@H](O)[C@H](O)[C@H]3NC(=O)CCCCCCCCC(C)C)Oc3ccc(cc3Cl)[C@@H](O)[C@@H]3NC(=O)[C@H](NC(=O)[C@@H]4NC(=O)[C@@H](NC2=O)c2cc(cc(O)c2Cl)Oc2cc1ccc2O)c1ccc(O)c(c1)-c1c(O[C@H]2O[C@H](CO)[C@@H](O)[C@H](O)[C@@H]2O)cc(O)cc1[C@@H](C(=O)NCCCN(C)C)NC3=O [Dalbavancin] | – | -0.15 | -4.48 | -0.21 | 1.53 | 4.04 | -0.56 | – | -0.56 | 1.2 | 2.43 | 1.32 | 1.97 | 0.72 | 0.69 | -1.02 | -1.16
